About 83,000 compounds went through this panel and 20% of them were active in at least one assay; those are over-represented in the sample as a whole.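 48-hour exposure, single concentration, 96-well plates; percent growth endpoint where 0 means no net growth. Active: below 10.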 Values without a mark were called inactive. Activity calls are given as the source filed them.

Test in all cases: NCI-60 one-dose screen, 48 h (100 = growth as untreated, 0 = no growth, -100 = all killed)
Common to all, as to details: 10 µM unless noted

In assay [1] the test system is NCI-H23 lung.
Assay [2] deals with NCI-H226 lung.
The subject of assay [3] is NCI-H322M lung.
The subject of assay [4] is HOP-62 NSCLC.
In assay [5] the test system is NCI-H460 lung.
Assay [6] relates to HOP-92 NSCLC.
For assay [7], the system named is NCI-H522 lung.
Assay [8] deals with A549/ATCC NSCLC.
The subject of assay [9] is 786-0 renal.
The subject of assay [10] is COLO 205 colon.
In assay [11] the test system is DU-145 prostate.
In assay [12] the test system is K-562 leukemia.
In assay [13] the test system is MALME-3M melanoma.
For assay [14], the system named is MDA-MB-231 breast.
For assay [15], the system named is RXF 393 renal.
For assay [16], the system named is SF-268 CNS.
Assay [17] relates to SF-295 CNS.
Assay [18] deals with SF-539 CNS.
For assay [19], the system named is UACC-257 melanoma.
The test system of assay [20] is M14 melanoma.

Turning to `COc1cc(C(=O)C[n+]2ccccc2)ccc1OC(C)=O`, the growth is 106% in assay [1]; 96.3% in assay [2]; 106% in assay [3]; 94.6% in assay [4]; 99% in assay [5]; 91.5% in assay [6]. For the same molecule, the growth in assay [7] was 98%; in assay [8], 98.3%; in assay [9] it was 90.9%; in assay [10] it was 104%; in assay [11] it was 106%; in assay [12] it was 101%. Besides, the growth in assay [13] is 105%; in [14], 102%; in assay [15], 92%; in assay [16], 98.4%; in assay [17], 97.4%; in assay [18], 94.3%. Further, the growth in assay [19] is 95.4%; in [20], 94.9%.

Take `CN(C)CCS(=O)(=O)Nc1cc(-c2ccc3ncnc(Nc4ccc(F)c(Cl)c4)c3c2)cnc1Cl`: the growth is -10.1% (active) in assay [1]; 1.48% (active) in [2]; -21.5% (active) in [3]; -5.38% (active) in [4]; 7.68% (active) in [5]; -21.4% (active) in [6]. The growth in [7] was -17.7% (active); in assay [8], -31.7% (active); in assay [9], 12.8%; in assay [10] it was -80% (active); in assay [11] it was -3.31% (active); in assay [12], 9.31% (active). Also, the growth is -23.2% (active) in assay [13]; -26.8% (active) in [14]; -47.2% (active) in assay [15]; -20.9% (active) in [16]; 10.1% in assay [17]; -22.2% (active) in [18]. The growth is -0.224% (active) in [19] and 4.73% (active) in assay [20].

`COc1ccc(N)c(S)c1`: the growth was 92.3% in assay [1]; 92.8% in assay [2]; 106% in assay [3]; 90.5% in [4]; 106% in assay [5]; 88.4% in assay [6]. Also, the growth in assay [7] is 84.5%; in assay [8], 77.1%; in [9] it was 107%; in assay [10], 84.5%; in assay [11], 102%; in assay [12], 97.4%. Besides, the growth was 101% in assay [13]; 86.7% in assay [14]; 111% in assay [15]; 105% in assay [16]; 100% in assay [17]; 101% in assay [18]. The growth in assay [19] is 80.5%; in assay [20], 101%.

In the case of `CCc1ccc(C2=C/C(=C/c3ccc(Cl)cc3)C(=O)N2CCc2ccc(S(N)(=O)=O)cc2)cc1`, the growth is 34.4% in assay [1]; 29.2% in assay [2]; 54.3% in assay [3]; 34.1% in [4]; 2.69% (active) in [5]; 15.1% in assay [6]. Besides, the growth was 5.98% (active) in [7]; 13.7% in assay [8]; 40% in [9]; -35.4% (active) in [10]; 43.8% in assay [11]; 11% in [12]. The growth in [13] is 41.5%; in assay [14] it was 43.8%; in assay [15], 7.12% (active); in [16], 45.6%; in assay [17], 25.9%; in [18], 56.1%. For the same molecule, the values for the growth in assay [19] and in assay [20] were 39.4% and 30.6%, respectively.

As to `OC(COc1ccccc1Cl)CN1CCN(c2ccc(Cl)cc2)CC1` (stereo not given), the growth was 107% in assay [1]; 94.5% in [2]; 101% in assay [3]; 108% in assay [4]; 104% in assay [5]; 85.8% in [6]. The growth in assay [7] was 92.6%; in assay [8], 112%; in assay [9] it was 106%; in [10], 116%; in assay [11], 110%; in [12] it was 115%. Also, the growth was 110% in assay [13]; 103% in [14]; 94.3% in assay [15]; 104% in assay [16]; 97.9% in assay [17]; 90.6% in assay [18]. Also, the growth in [19] was 109%; in assay [20], 105%.

With `CC(C)C1(C(C)C)NC(=O)NC1=O`, the growth in assay [1] was 99.2%; in assay [2], 102%; in assay [3], 119%; in [4] it was 96.6%; in assay [5], 99.9%; in [6], 93.2%. Moreover, the growth in [7] is 94.8%; in assay [8], 101%; in assay [9], 101%; in assay [10], 117%; in assay [11] it was 93.7%; in [12], 108%. The growth in assay [13] was 163%; in assay [14] it was 109%; in assay [15] it was 107%; in assay [16] it was 94%; in assay [17], 99.4%; in [18], 91.6%. Besides, the figures for the growth in assay [19] and in [20] were 106% and 110%, respectively.

On to `C=CC(=O)Nc1cccc(Nc2nc(Nc3ccc(OCCOC(F)F)cc3)ncc2F)c1`, for which the growth in assay [1] was 75.2%; in assay [2], 22.5%; in assay [3] it was 10.3%; in assay [4], 29.1%; in [5] it was 37.4%; in assay [6], -0.338% (active). The growth in assay [7] is -7.77% (active); in assay [8], 30.9%; in [9] it was 20%; in assay [10] it was 63.5%; in assay [11], 34.7%; in assay [12] it was 19.9%. For the same molecule, the growth in assay [13] is 46.3%; in assay [14] it was 66.3%; in [15], 9.55% (active); in [16] it was 40.5%; in [17], 52.5%; in [18], 31.4%. Further, the growth in assay [19] was 52.7%; in assay [20], 29%.

For `N#Cc1c2c(c(N)[nH]c1=O)C(=O)NC2(O)c1ccccc1` (stereo not given), the growth is 98.8% in assay [1]; 99.2% in assay [2]; 103% in assay [3]; 104% in assay [4]; 118% in assay [5]; 114% in assay [6]. Moreover, the growth in assay [7] was 85.1%; in [8], 97.1%; in [9], 104%; in assay [10], 107%; in assay [11], 105%; in [12], 98.7%. Moreover, the growth in [13] was 87.1%; in [14], 112%; in assay [15], 103%; in [16] it was 105%; in [17], 100%; in assay [18] it was 104%. Besides, the growth was 96.7% in [19] and 100% in assay [20].

As for `CC(Cc1cccc(C(F)(F)F)c1)NCCOC(=O)c1ccccc1` (stereo not given), the growth in [1] is 101%; in assay [2] it was 98.3%; in [3], 100%; in assay [4] it was 102%; in assay [5], 114%; in assay [6] it was 114%. The growth in assay [7] was 100%; in assay [8] it was 105%; in [9], 97.9%; in [10] it was 106%; in assay [11], 112%; in [12], 94.4%. Moreover, the growth was 104% in assay [13]; 102% in assay [14]; 117% in assay [15]; 99.5% in [16]; 98.4% in [17]; 116% in [18]. In addition, the values for the growth in [19] and in assay [20] were 105% and 106%, respectively.

As for `O=C(C[n+]1cccc(Br)c1)c1ccc2c(c1)CCCC2`, the growth in [1] is 92%; in assay [2], 93.2%; in assay [3], 101%; in assay [4], 89%; in assay [5] it was 105%; in [6], 70.5%. For the same molecule, the growth was 80.5% in assay [7]; 95.9% in assay [8]; 88.3% in assay [9]; 91.4% in assay [10]; 110% in assay [11]; 100% in [12]. Also, the growth in [13] is 96.6%; in [14] it was 99.4%; in [15], 117%; in assay [16], 103%; in assay [17], 104%; in [18] it was 98.6%. Besides, the results for the growth in assay [19] and in [20] were 112% and 92.4%, respectively.

Consider `COc1ccc(C2=NN(C(=O)COc3ccc(Cl)cc3)C(O)(c3cc(F)c(Cl)cc3Cl)C2)cc1` (stereo not given), for which the growth is 96.3% in assay [1]; 109% in [2]; 83.4% in assay [3]; 61.8% in assay [4]; 109% in assay [5]; 39.4% in [6]. Moreover, the growth was 79.5% in assay [7]; 96.4% in [8]; 82% in assay [9]; 101% in assay [10]; 105% in [11]; 82.4% in assay [12]. Further, the growth in assay [13] was 85.8%; in [14] it was 105%; in [15], 94.1%; in assay [16], 102%; in [17], 80.6%; in [18], 89.3%. Further, the results for the growth in [19] and in assay [20] were 98.6% and 85.2%, respectively.

For the molecule `O=C(O)c1ccc2nc(-c3ccc(OCCCCCOc4ccc(-c5nc6ccc(C(=O)O)cc6[nH]5)cc4)cc3)[nH]c2c1`, the growth in assay [1] is 46%; in [2], 63.4%; in assay [3], 91.5%; in [4] it was 91.9%; in assay [5], 109%; in assay [6] it was 100%. Moreover, the growth is 92.8% in assay [7]; 81.7% in assay [8]; -20.8% (active) in assay [9]; 8.79% (active) in [10]; 120% in assay [11]; 77.6% in assay [12]. For the same molecule, the growth in [13] is 173%; in assay [14], 105%; in assay [15], -11.8% (active); in [16], 156%; in assay [17] it was 123%; in assay [18], 108%. The growth was 78.8% in [19] and 94.1% in [20].

Consider `CCN(CC)c1ccc(C2CC(c3cc(OC)c(OC)c(OC)c3)=NN2)cc1` (stereo not given), for which the growth was 32.3% in assay [1]; 67.9% in [2]; 41.5% in assay [3]; 34.7% in assay [4]; 2.68% (active) in assay [5]; -13.6% (active) in assay [6]. Besides, the growth was -9.2% (active) in assay [7]; 13.7% in assay [8]; 23.5% in assay [9]; -25.7% (active) in [10]; -36.1% (active) in assay [11]; 5.52% (active) in assay [12]. In addition, the growth in assay [13] was 108%; in assay [14], 31.7%; in assay [15], -20.9% (active); in assay [16] it was 28.1%; in [17], 33.9%; in [18], -43.1% (active). Also, the growth is 30.8% in [19] and 5.55% (active) in [20].

These data come from PubChem BioAssay (NCI).
